Assay outcomes: PubChem BioAssay, several laboratories
B2AR ag: human beta-2 adrenergic receptor agonism by FAP; 0.43% of 340,000 active; response, % (no concentration beside the values); Am2.2-beta2AR cells, FAP receptor internalization, flow cytometry; AID 504454;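 active means response above a set limit, near 3 SD of response in nonfluorescent compounds, cut at about 42% in these data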
ABHD5-PLIN5 inh: inhibitors of human ABHD5-perilipin-5 interaction; Split G. princeps luciferase complementation, luminescence, 4 h; inhibition, % at 4 µM; 0.78% of 360,000 active; AID 602281;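 active means inhibition above the mean inhibition across every tested compound plus 3 SD, cut at about 22% in these data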;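 further: 0% = DMSO only wells and the 100% control is not disclosed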
Exocytosis inh: blocks lytic granule exocytosis; TALL-104 LAMP-1 surface exposure, flow cytometry; cells stimulated with thapsigargin and PMA; inhibition, % at 10 µM; 0.66% of 360,000 active;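 active means inhibition above about 55%, limit read from the data; inconclusive means no clear call, values can overlap the other calls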
TLR9-MyD88 block: inhibitors of human TLR9-MyD88 binding; Q9NR96+Q99836; 0.21% of 340,000 active; CHO BLA complementation TLR9-MyD88, CCF4 FRET ratio; inhibition, % at 4.98 µM;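 active means inhibition above the mean over all tested compounds plus 3 SD, cut at about 21% in these data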;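 further: 0% = DMSO only wells and 100% = clavulanate BLA inhibitor control wells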
NOD2-RIPK2 inh: inhibitors of human NOD2-RIPK2 interaction. O43353. CHO BLA complementation NOD2-RIPK2, CCF4 ratio. inhibition, % at 4.98 µM. 0.38% of 360,000 active; in the data active means inhibition above about 21%;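 further: 0% = vehicle only and 100% = reference blocker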
TLR4 MyD88 comp: inhibitors of human TLR4-MyD88 binding | HeLa CL3-4 TLR4/MyD88 BLA complementation, FRET ratio | inhibition, % at 8.4 µM | 0.18% of 200,000 active | AID 861; in the data active means inhibition above about 25%;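 further: 0% = vehicle and 100% = reference inhibitor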
TLR9-MyD88 cf: TLR9-MyD88 interaction inhibition, confirmation. shares compounds with TLR9-MyD88 block. CHO TLR9/MyD88 BLA complementation, CCF4 FRET ratio. inhibition, % at 4.98 µM. 51% of 680 active;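 active means mean inhibition across three repeats above about 21% taken from the earlier screen, limit read from the data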;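 further: blue over green emission ratio reports constitutive TLR9 MyD88 association via BLA complementation; 0% = DMSO vehicle wells and 100% = clavulanate BLA inhibitor wells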
BLA counter-1: counter-screen for TLR9-MyD88 inhibitors: non-selective beta-lactamase inhibitors; inhibition, % at 4.98 µM; AID 540251; shares compounds with TLR9-MyD88 block; CHO-BLA cells, CCF4 FRET ratio, BLA reporter; 7% of 680 active;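 active means mean inhibition above a 50% cutoff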;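 further: counterscreen of TLR9-MyD88 hits on CMV-driven BLA in CHO-K1 cells; 0% = DMSO alone and 100% = clavulanate blocking BLA; higher means less blue over green ratio so more BLA blockade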
TLR9 CHO cytotox: CHO cell toxicity counter-screen for TLR9-MyD88 inhibitors. shares compounds with TLR9-MyD88 block. TLR9-MyD88 CHO cells cytotoxicity, luminescence. inhibition, % at 4.98 µM. 39% of 680 active; in the data active means inhibition above about 11%
ABHD5 PLIN5 conf: confirmation of human ABHD5-PLIN5 interaction inhibitors; shares compounds with ABHD5-PLIN5 inh; biochemical ABHD5-PLIN5 interaction, luminescence; inhibition, % at 4 µM; 67% of 2,200 active; in the data active means inhibition above about 23%;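 further: 0% = DMSO vehicle wells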
HNF4 split-luc: HNF4 split-luciferase signal hit, counter-screen. shares compounds with ABHD5-PLIN5 inh. HNF4 dimerization, luminescence, biochemical. inhibition, % at 4 µM. 77% of 2,200 active. AID 651674;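 active means mean inhibition across replicate wells exceeding the computed hit threshold, cut at about 13% in these data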;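 further: light from luciferase halves that rejoin when HNF4 fusion proteins dimerize; 0% = DMSO only wells and the 100% control is not given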
NOD2-RIPK2 conf: NOD2-RIPK2 interaction inhibition confirmed | 70% of 1,200 active | CHO cells, NOD2-RIPK2 BLA complementation, CCF4 FRET | inhibition, % at 4.98 µM | shares compounds with NOD2-RIPK2 inh;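 active means mean inhibition across replicates above a set limit taken from the earlier primary screen, cut at about 21% in these data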;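 further: 0% = DMSO-only wells and the high end = clavulanate BLA-blocked wells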
BLA counter-2: counter-screen for NOD2-RIPK2 interaction inhibitors: BLA reporter; shares compounds with NOD2-RIPK2 inh; 57% of 1,200 active; inhibition, % at 4.98 µM; CHO BLA reporter, CCF4 FRET ratio, counterscreen;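 active means mean inhibition above the low-control mean inhibition plus three low-control SD, cut at about 11% in these data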;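 further: 0% = DMSO only wells and 100% = clavulanate high control wells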
* hit, by the source's call; ? = inconclusive; . = no result given. This is a sample that favours compounds with a hit; in the whole collection about 2% have one here.

SMILES	B2AR ag	ABHD5-PLIN5 inh	Exocytosis inh	TLR9-MyD88 block	NOD2-RIPK2 inh	TLR4 MyD88 comp	TLR9-MyD88 cf	BLA counter-1	TLR9 CHO cytotox	ABHD5 PLIN5 conf	HNF4 split-luc	NOD2-RIPK2 conf	BLA counter-2
O=C1N/C(=C/c2cccn2-c2ccc(F)cc2)C(=O)N1Cc1ccccc1	-14	0	-2	61*	75*	10	51*	52*	10	.	.	85*	89*
COC(=O)[C@]12CCCCC=C1N(Cc1ccccc1)C(=O)[C@H](CC(=O)N1CCSCC1)C2	.	1	8	.	-3	.	.	.	.	.	.	.	.
COc1ccc(C[C@@H]2OC3(C=CC(=O)C=C3)O[C@H]2Cc2ccc(OC)cc2)cc1	52*	100*	96*	39*	92*	.	44*	33	98*	104*	108*	93*	38*
COc1ccc(C(=O)Nc2ccc(C)cc2C(=O)c2ccccc2)cc1	-19	-8	4	-4	1	-2	.	.	.	.	.	.	.
O=C(Cn1sc2ccccc2c1=O)Nc1ccc(Br)cc1	.	65*	26	31*	28*	.	17	0	81*	81*	118*	34*	6
COCCNC(=O)C1CCCN(Cc2ccc(C)cc2)CC1 (configuration not stated)	.	-1	-5	.	8	.	.	.	.	.	.	.	.
CCc1ccc2c(c1)NC(=O)C2(C)Cc1ccccc1 (configuration not stated)	.	-6	7	.	-7	.	.	.	.	.	.	.	.
COC(=O)CNC(=O)CN1C(=O)N(c2cccc(Cl)c2)C(N(O)C(=O)Nc2cccc(Cl)c2)C1(C)C (configuration not stated)	9	6	1	32*	26*	7	8	8	2	.	.	14	23*
COc1cc(C2CC(c3c(C)cc(C)[nH]c3=O)=NN2c2ccccc2F)cc(OC)c1OC (configuration not stated)	0	4	-19	23*	41*	.	17	18	4	.	.	35*	47*
CCCNC(=O)N(C)C[C@@H]1Oc2ncc(-c3ccncc3)cc2C(=O)N([C@H](C)CO)C[C@@H]1C	.	6	5	-14	4	.	.	.	.	.	.	.	.
COc1ccc(OC)c(/C=C/C(=O)N2C(=O)c3cccc(N)c3C2=O)c1	15	3	0	22*	21*	17	16	16	19*	.	.	39*	38*
CCNC(=S)N1CCN(c2ccc([N+](=O)[O-])cc2)CC1	0	-3	1	2	2	-7	.	.	.	.	.	.	.
CC(=O)Oc1c(-c2ccc(Br)o2)oc2ccccc2c1=O	8	-4	4	27*	25*	.	17	16	-2	.	.	35*	34*
O=C(O)c1ccc(NC(=S)Nc2ccc(S(=O)(=O)Nc3ccccn3)cc2)cc1	-1	3	0	4	-11	.	.	.	.	.	.	.	.
CCc1ccc2c(c1)NC(=O)C2(C)Cc1ccccc1OC (configuration not stated)	.	2	26	.	3	.	.	.	.	.	.	.	.
